Source: PubChem BioAssay (National Center for Advancing Translational Sciences (NCATS))
The list is not random: actives were taken first. Their share in the collection is about 9.4%.
FLuc counter – inhibits or activates purified firefly luciferase, miR-21 counter-screen; purified FLuc, Km substrates, luminescence inhibition; Potency, µM (doses to about 57.5 µM), for inactives: at the highest dose activity change, negative = inhibition, most hits filed as inhibitors; 6.9% of 360,000 active;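 also: plate controls were vehicle for no effect and reference inhibitor for full effect; nearly all actives have a fitted effect of over 55% in size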
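Purified P. pyralis luciferase, 10 nM final, with Km-level 10 uM D-luciferin and 10 uM ATP in 50 mM Tris acetate pH 7.5, 10 mM Mg acetate, 0.01% Tween-20, 0.05% BSA; 6-point qHTS titration about 60 µM downward; luminescence read.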
ELG1 genotoxic – induces genotoxicity in HEK293T cells with luciferase-tagged ELG1 | HEK293T ELG1-luciferase reporter, luminescence, 16 h | Potency, µM (top dose mostly 46 µM), without a hit: top-dose activity change, positive = activation, usual class: activators | 1.3% of 330,000 active; also: % of control where 0% means no effect; nearly all actives have a fitted effect of over 60% in size
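ELG1-luciferase HEK293T cells, 2,000/well; compound pinned in; 16 hr, 37 °C, 5% CO2; ONE-Glo, 30 min RT; luminescence on CCD imager.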
SMN2 splice enh – SMN2 splice variant enhancement. Potency, µM (series often up to 46.1 µM), for inactives: top-dose activity change, positive = activation, hits mostly activators. HEK293 SMN2-luciferase splicing reporter, luminescence, 30-36 h. 2.8% of 210,000 active; also: % of control where 0% means no effect; nearly all actives have a fitted effect of over 55% in size
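HEK293 cells carry an SMN2 […]–luciferase reporter in which exon 7 inclusion puts luciferase in frame. Cells were plated 10-12 h before compound addition, then incubated 30-36 h at 37C. ONE-Glo luminescence was read; sodium butyrate at 4.5 mM final served as control.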
Rab9 promoter act – activators of Rab9 promoter; Huh7 Rab9 promoter-luciferase reporter, luminescence, 24 h; Potency, µM (doses to about 9.22 µM), without a hit: at the highest dose activation, negative = inhibition, most hits filed as activators; 2.8% of 320,000 active; AID 485297; also: % of control where 0% means no effect; nearly all actives have a fitted effect of over 60% in size
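Promoter activation is measured as luciferase luminescence in Huh7 cells stably transfected with a Rab9 promoter–luciferase construct, following 24 h compound exposure at 37 °C and 10 min reagent incubation at ambient temperature.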
ELG1 DNA repair – inhibitors of ELG1-dependent DNA repair in HEK293T cells; 2.3% of 330,000 active; AID 504467; Potency, µM (doses to about 46.1 µM), without a hit: at the top dose activity change, negative = inhibition, actives largely listed as inhibitors; HEK293T ELG1-luciferase reporter, luminescence, 16 h; DNA damage induced by 5-fluorouridine; also: % is scaled to controls: 0 for no effect and ±100 for the full control effect; nearly all actives have a fitted effect of over 55% in size
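In this reporter screen, reduction of luminescence relative to DMSO vehicle indicated activity. Compounds and 5-fluorouridine were added together to 2,000 cells per well, incubated for 16 hr at 37 °C, then developed with ONE-Glo.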
NPC1 promoter act – NPC1 promoter activation; Huh7 NPC1 promoter luciferase reporter, 24 h; Potency, µM (highest dose often 9.22 µM), inactives show at the top dose activation, actives largely listed as activators; 2.4% of 320,000 active; also: % of control where 0% means no effect; nearly all actives have a fitted effect of over 60% in size
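Compounds in DMSO were transferred onto Huh7 NPC1-luciferase reporter cells pre-incubated 2 h; after 24 h at 37 °C, Amplite reagent was dispensed and luminescence recorded 10 min later.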
ELG1 FLuc counter – luciferase inhibition in cell-free luciferin readout for ELG1 hits; 3% of 350 active; shares compounds with ELG1 DNA repair; cell-free firefly luciferase luminescence counter-screen, ViewLux; Potency, µM (doses to about 46.1 µM), for the others: top-dose activity change, negative = inhibition, actives largely listed as inhibitors; AID 624247; also: % is scaled to controls: 0 for no effect and ±100 for the full control effect
ELG1 Luc conf – inhibits ELG1-dependent DNA repair in HEK293T cells, confirmed. 68% of 670 active. Potency, µM (titrated, usually from 46.1 µM), inactives show top-dose activity change, negative = inhibition, actives largely listed as inhibitors. shares compounds with ELG1 DNA repair. HEK293T ELG1-luciferase levels, luminescence; cells co-treated with 5-fluorouridine; also: % is scaled to controls: 0 for no effect and ±100 for the full control effect; nearly all actives have a fitted effect of over 55% in size
Target sequence (Q96QE3 whole entry, looked up): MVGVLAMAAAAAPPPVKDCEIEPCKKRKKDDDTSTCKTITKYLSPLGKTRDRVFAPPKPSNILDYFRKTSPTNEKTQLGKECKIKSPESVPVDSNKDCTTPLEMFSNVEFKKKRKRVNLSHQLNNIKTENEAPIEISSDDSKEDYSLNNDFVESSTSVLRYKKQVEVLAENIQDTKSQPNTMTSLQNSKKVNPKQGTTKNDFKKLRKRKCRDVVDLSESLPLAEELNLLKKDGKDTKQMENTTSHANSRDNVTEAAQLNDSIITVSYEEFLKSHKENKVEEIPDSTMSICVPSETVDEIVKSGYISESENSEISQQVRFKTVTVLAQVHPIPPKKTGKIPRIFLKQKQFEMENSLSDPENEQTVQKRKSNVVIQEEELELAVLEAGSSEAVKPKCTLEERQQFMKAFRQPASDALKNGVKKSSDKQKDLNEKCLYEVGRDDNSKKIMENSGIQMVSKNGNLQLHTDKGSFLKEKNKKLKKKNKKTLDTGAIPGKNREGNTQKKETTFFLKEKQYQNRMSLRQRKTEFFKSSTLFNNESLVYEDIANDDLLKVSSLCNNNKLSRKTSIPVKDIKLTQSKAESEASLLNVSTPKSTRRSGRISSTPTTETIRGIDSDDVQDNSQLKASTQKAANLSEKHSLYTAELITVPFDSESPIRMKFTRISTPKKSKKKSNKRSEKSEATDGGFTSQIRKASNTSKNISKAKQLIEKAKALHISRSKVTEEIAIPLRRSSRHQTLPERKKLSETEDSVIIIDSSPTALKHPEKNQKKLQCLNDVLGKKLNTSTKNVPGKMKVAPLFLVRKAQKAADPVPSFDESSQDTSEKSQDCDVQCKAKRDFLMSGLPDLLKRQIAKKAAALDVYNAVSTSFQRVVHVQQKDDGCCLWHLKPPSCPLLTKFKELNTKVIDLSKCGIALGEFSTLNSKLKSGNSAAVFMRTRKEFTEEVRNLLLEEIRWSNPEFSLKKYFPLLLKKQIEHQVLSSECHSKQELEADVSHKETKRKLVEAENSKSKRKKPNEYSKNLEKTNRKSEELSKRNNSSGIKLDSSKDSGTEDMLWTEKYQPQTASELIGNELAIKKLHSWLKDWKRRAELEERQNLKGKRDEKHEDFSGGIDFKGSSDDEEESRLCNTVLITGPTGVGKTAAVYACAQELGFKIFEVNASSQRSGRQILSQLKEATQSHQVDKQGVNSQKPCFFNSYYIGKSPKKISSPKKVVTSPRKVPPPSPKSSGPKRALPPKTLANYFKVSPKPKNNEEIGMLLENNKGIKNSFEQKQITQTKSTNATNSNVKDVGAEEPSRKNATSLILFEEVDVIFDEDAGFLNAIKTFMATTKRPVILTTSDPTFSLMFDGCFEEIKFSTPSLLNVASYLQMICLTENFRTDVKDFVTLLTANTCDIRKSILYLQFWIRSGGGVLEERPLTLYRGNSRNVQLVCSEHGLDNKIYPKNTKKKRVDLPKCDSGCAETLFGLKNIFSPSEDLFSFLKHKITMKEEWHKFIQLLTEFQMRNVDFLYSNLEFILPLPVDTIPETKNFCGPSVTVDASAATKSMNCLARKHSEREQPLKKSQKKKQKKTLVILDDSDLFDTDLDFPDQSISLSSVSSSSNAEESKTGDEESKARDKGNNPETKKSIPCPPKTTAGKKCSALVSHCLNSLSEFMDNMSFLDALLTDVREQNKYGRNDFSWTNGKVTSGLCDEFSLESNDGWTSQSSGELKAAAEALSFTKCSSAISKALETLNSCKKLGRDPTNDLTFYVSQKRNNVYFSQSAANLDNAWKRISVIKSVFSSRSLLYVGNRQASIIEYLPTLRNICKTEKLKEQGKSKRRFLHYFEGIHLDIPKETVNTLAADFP
ELG1-Luc MMS – MMS-stimulated human ELG1 repair inhibition, confirmed. shares compounds with ELG1 DNA repair. HEK293T luciferase-tagged ELG1 level, MMS stimulated. Potency, µM (top dose mostly 46.1 µM), without a hit: top-dose activity change, negative = inhibition, actives largely listed as inhibitors. 53% of 670 active; also: % is scaled to controls: 0 for no effect and ±100 for the full control effect; nearly all actives have a fitted effect of over 60% in size
ELG1 5FU viab – confirmation of ELG1 repair inhibitors: viability with 5FU; shares compounds with ELG1 DNA repair; cell viability with 5-FU, ELG1-dependent repair; Potency, µM (doses to about 46.1 µM), for inactives: at the top dose activity change, negative = viability loss, hits mostly cytotoxic; 670 tested, under 10 active; AID 624250;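 also: ELG1-luc HEK293T cells cotreated with 5-fluorouridine at 10 µM final; viability measured 16 h after compound addition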
ELG1 MMS viab – confirmation of ELG1 repair inhibitors: viability with MMS | shares compounds with ELG1 DNA repair | Cell viability with MMS, ELG1-dependent DNA repair | Potency, µM (titrated, usually from 46.1 µM), inactives show top-dose activity change, negative = viability loss, actives largely listed as cytotoxic | 33% of 670 active;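 also: ELG1-luc HEK293T cells co-treated with 10 µM MMS; viability read 16 h after compound addition; % is scaled to controls: 0 for no effect and ±100 for the full control effect; nearly all actives have a fitted effect of over 60% in size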
Cell viab unstim – counter-screen for ELG1 repair inhibitors: unstimulated cell viability. AID 624252. cell viability counter-screen, unstimulated, luminescence. 8% of 900 active. Potency, µM (series often up to 45.9 µM), without a hit: top-dose activity change, negative = loss of viability, actives largely listed as cytotoxic. shares compounds with ELG1 DNA repair;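 also: compound exposure lasted 16 hours before reading; % is scaled to controls: 0 for no effect and ±100 for the full control effect; nearly all actives have a fitted effect of over 55% in size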
FLuc enzyme – firefly luciferase inhibition counter-screen; shares compounds with ELG1 DNA repair; purified firefly luciferase, luminescence counter-screen; Potency, µM (titrated, usually from 57.5 µM), for inactives: at the highest dose activity, negative = inhibition, hits mostly inhibitors; 10% of 350 active; AID 624253; also: % is scaled to controls: 0 for no effect and ±100 for the full control effect
Active calls of the source: *; ? = inconclusive; · = no result given; [ ] = another dose, or the depositor's remark. Calls follow the shape of the dose curve; as a rule, active = well fitted curve in the direction sought with a large enough effect; inconclusive = small, poorly fitted or top-dose-only effect, or another doubt; inactive = no such curve, though single readings can be large; an effect the other way counts as inactive or inconclusive. Potency is read from the fitted curve at half-maximal effect.

SMILES	FLuc counter	ELG1 genotoxic	SMN2 splice enh	Rab9 promoter act	ELG1 DNA repair	NPC1 promoter act	ELG1 Luc conf	ELG1-Luc MMS	ELG1 5FU viab	ELG1 MMS viab	Cell viab unstim	others
CCOc1ccc(CCNc2nc3c(c(=O)n(C)c(=O)n3C)n2CC)cc1OCC	0%	-15%	-86%	-29%	?	-11%	14µM*	11µM*	4%	-18%	-7%	ELG1 FLuc counter=-11%;FLuc enzyme=1%
COc1cc(OC)c2c(C)c(CC(=O)NCc3ccccc3OC)c(=O)oc2c1	-3%	·	3%	·	·	·	·	·	·	·	·
O=C1c2ccccc2N2C(=O)c3ccccc3[C@H]2N1c1ccccc1	-2%	-15%	-24%	1%	?	-2%	20µM*	?	3%	-17%	-12%	ELG1 FLuc counter=-9%;FLuc enzyme=-1%
Cc1ccc2ncc(C(=O)NC(C)c3ccccc3)c(=O)n2c1 (centres undefined)	4%	·	3%	·	·	·	·	·	·	·	·
COc1ccc(C(=O)Nc2nc(-c3ccccn3)cs2)cc1S(=O)(=O)N1CCOCC1	·	-4%	·	·	4.1µM*	·	13µM*	22µM*	-2%	28µM*	?
O=C(NCc1ccccc1)c1ccc2c(c1)sc1nc(-c3ccc(F)cc3)cn12	1%	·	·	·	·	·	·	·	·	·	·
CC(=O)c1c(C)[nH]c(C(=O)Nc2cccc(S(=O)(=O)N3CCCC3)c2)c1C	·	16µM*	·	·	?	·	·	·	·	·	?
Cc1cc(O)c(CN2CCN(c3ccc(F)cc3)CC2)c2oc(=O)cc(C)c12	-6%	·	·	·	·	·	·	·	·	·	·
CC(=O)c1cc(-c2ccccc2)n(CCC(=O)Nc2cc(C)cc(C)c2)c1C	-10%	·	·	·	·	·	·	·	·	·	·
C/C(=N\NC(=O)CCc1c[nH]c2ccccc12)c1cccc([N+](=O)[O-])c1	0%	-2%	-15%	-3%	-19%	-3%	·	·	·	·	·
Cc1c(C)c2ccc(OCC(=O)N3CCN(C(=O)C4COc5ccccc5O4)CC3)cc2oc1=O (centres undefined)	?	-11%	·	-1%	1.8µM*	-3%	4µM*	-18%	?	-6%	?
COc1cc2nc(CN(CCC(C)C)Cc3nc4cc(OC)c(OC)cc4c(=O)[nH]3)[nH]c(=O)c2cc1OC	-2%	0%	17%	0%	1.5µM*	-2%	2.8µM*	?	?	7%	-17%
COc1ccc2ncn(-c3ccccc3)c2c1	3%	-10%	-15%	3%	2.3µM*	-2%	?	?	9%	?	7%
CC1CCc2nc(-c3cc4ccc(O)cc4oc3=O)sc2C1 (centres undefined)	·	·	·	·	·	·	·	·	·	·	-1%	ELG1 FLuc counter=53%;FLuc enzyme=0.18µM*
COc1ccc(-c2oc(=O)c3cc(OC)c(OC)cc3c2/C=C/c2cccc([N+](=O)[O-])c2)cc1	-1%	1%	·	-10%	1.6µM*	-2%	?	22%	1%	?	-11%
CC(=O)Nc1nonc1-c1nnc(SCc2ccccc2C)n1C	-8%	·	·	·	·	·	·	·	·	·	·
COc1ccc(C(=O)Nc2cnccn2)cc1[N+](=O)[O-]	1%	-5%	·	11%	8%	-3%	·	·	·	·	·
COc1cccc2c1OCC(C(=O)OCc1cccnc1)=C2	-14%	4%	-4%	1%	-2%	0%	·	·	·	·	·
Cc1cccc(Cn2cc(SCC(=O)Nc3nccs3)c3ccccc32)c1	-13%	4.1µM*	9%	?	?	?	·	·	·	·	-8%	ELG1 FLuc counter=67%;FLuc enzyme=2.9µM*
O=C(N[C@H]1/C=C\[C@@H](O)CCCC1)OCc1ccccc1	·	15µM*	·	·	?	·	·	·	·	·	5%
COc1ccccc1/C=C/c1nc2ccccc2s1	·	·	·	·	·	·	·	·	·	·	-2%
COc1ccc(Cl)cc1NC(=O)[C@H]1O[C@@H]2OC(C)(C)O[C@@H]2[C@H]2OC(C)(C)O[C@H]21	-4%	·	14%	·	·	·	·	·	·	·	·
c1cnc(N2CCN(Cc3ccc4c(c3)OCO4)CC2)nc1	4%	4%	-11%	2%[46.1 µM]	-5%	8%[46.1 µM]	·	·	·	·	·
O=C(c1ccc2nc(N3CCOCC3)sc2c1)N1CCCC1	3%	14%	-15%	2%	?	1%	·	·	·	·	·
COc1cccc(-c2cc(NCc3cccs3)ncn2)c1	·	·	8.9µM*	·	·	·	·	·	·	·	-3%	ELG1 FLuc counter=67%;FLuc enzyme=3.7µM*
COc1ccc(C(=O)Nc2cc3c(cc2N2CCCCC2)n(C)c(=O)n3C)cc1OC	-1%	?	·	-1%	-7%	0%	?	9%	?	-2%	0%	ELG1 FLuc counter=100%;FLuc enzyme=-2%
COC(=O)c1cccc(Nc2nn3c(=O)c4cc5c(cc4nc3s2)OCO5)c1	?	·	6%	·	·	·	·	·	·	·	·
COc1ccc(N2CCN(C(=O)CNC(=O)c3cn(-c4ccccc4OC)c(=O)c4ccccc34)CC2)cc1	?	-3%	-3%	-5%	-18%	-4%	·	·	·	·	·
